One assay has as its target Albumin (Bos taurus) (UniProt P02769). Nature of the assay: compounds binding labelled BSA control protein – biochemical, small-molecule microarray, Alexa647 label, 635/667 nm fluorescence, artefact control for SMM control protein annotation, profiling panel (AID 1118).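 Note: score merges 667 nm emission intensity and signal-to-noise per printed compound spot.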 Conditions: BSA-A647 binding, fluorescence 635 nm, higher = more signal.
Assay [1] can be described thus: probe aXIP binding to arrayed compounds – biochemical, NeuroSMM set, 635/667 nm fluorescence, primary screen (AID 1119).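 Note: probe is the protein aXip251-270 applied at 1 µg/mL to compound-printed slides; binding of probe to printed compounds measured as 667 nm fluorescence plus signal to noise.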 As to conditions: small-molecule microarray, higher = more signal, called active from +8 up or from −8 down.
A short description of assay [2]: probe aNOTCH3 binding on compound microarray – biochemical, small-molecule microarray, 635/667 nm fluorescence, primary screen (AID 1120).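 Note: probe is a biotin-tagged antibody raised against NOTCH3 rather than NOTCH3 protein; score merges spot fluorescence near 667 nm with spot signal to noise.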 Conditions: higher = more signal.
Assay [3] is described as follows: probe aNOTCH2 binding on compound microarray – biochemical, small-molecule microarray, 635/667 nm fluorescence, primary screen (AID 1121).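 Note: score merges feature fluorescence read at 667 nm with its signal to noise.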 Conditions: higher = more signal.
Assay [4] concerns the target Carbonic anhydrase 2 (Homo sapiens) (UniProt P00918). The experiment in a line: compounds binding carbonic anhydrase 2 – biochemical, small-molecule microarray, Alexa647-labelled CAII, profiling panel (AID 1122). As to conditions: CAII-A647 binding fluorescence, higher = more signal.
Assay [5] in a line: COS7 lysate on small-molecule microarray, probe aHis, 635 nm (AID 1123).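 Note: z-score combines 667nm fluorescence intensity with signal-to-noise per printed compound spot.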 Conditions: COS7 cell lysate, fluorescence, higher = more signal.
The nature of assay [6]: probe aLAP1 signal on lysate-treated microarray – cell lysate, small-molecule microarray, COS7 lysate, primary screen (AID 1124).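 Note: lysate comes from COS7 cells expressing LAP1 and is applied at 0.3 µg/mL; score merges spot fluorescence near 667 nm with signal-to-noise over triplicate slides.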 As to conditions: probe aLAP1, fluorescence, higher = more signal.
For another assay, the system named is Sam68 (KHDRBS1). The experiment in a line: compounds binding KHDRBS1 protein – biochemical, small-molecule microarray, 635 nm fluorescence, primary screen (AID 1125).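 Note: score merges 667 nm channel intensity with signal to noise over triplicate slides.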 Conditions: higher = more signal.
Assay [7] deals with Chordin-like protein 2 (CHRDL2). Nature of the assay: compounds binding chordin-like 2 – biochemical, small-molecule microarray, 635 nm fluorescence, primary screen (AID 1126).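 Note: printed compound slides probed with Chrdl2 protein at 4 µg/mL for 1 h at 4 C; score merges 667 nm emission intensity with signal to noise over three replicate slides.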 As to conditions: fluorescence 635 nm, higher = more signal.
For assay [8], the target named is Concanavalin-A (Canavalia ensiformis) (UniProt P02866). The experiment in a line: compounds binding concanavalin A lectin – biochemical, small-molecule microarray, Alexa647 label, 635 nm, artefact control for SMM control protein annotation, primary screen (AID 1127).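 Note: z combines 667 nm emission intensity with signal-to-noise across three replicate slides.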 Conditions: ConA-A647 binding fluorescence, higher = more signal.
Sequence of Concanavalin-A (Canavalia ensiformis) (P02866 whole entry, looked up): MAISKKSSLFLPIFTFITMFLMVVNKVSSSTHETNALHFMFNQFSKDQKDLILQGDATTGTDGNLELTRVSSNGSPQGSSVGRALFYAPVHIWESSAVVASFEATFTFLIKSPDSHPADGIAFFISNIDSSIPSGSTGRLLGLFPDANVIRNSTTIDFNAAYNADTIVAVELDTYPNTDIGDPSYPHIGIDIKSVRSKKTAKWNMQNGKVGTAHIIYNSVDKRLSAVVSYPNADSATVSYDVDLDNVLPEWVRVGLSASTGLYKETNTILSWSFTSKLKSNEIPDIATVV

Active and inactive are the calls of the source.

Sequence of Albumin (Bos taurus) (P02769 whole entry, looked up): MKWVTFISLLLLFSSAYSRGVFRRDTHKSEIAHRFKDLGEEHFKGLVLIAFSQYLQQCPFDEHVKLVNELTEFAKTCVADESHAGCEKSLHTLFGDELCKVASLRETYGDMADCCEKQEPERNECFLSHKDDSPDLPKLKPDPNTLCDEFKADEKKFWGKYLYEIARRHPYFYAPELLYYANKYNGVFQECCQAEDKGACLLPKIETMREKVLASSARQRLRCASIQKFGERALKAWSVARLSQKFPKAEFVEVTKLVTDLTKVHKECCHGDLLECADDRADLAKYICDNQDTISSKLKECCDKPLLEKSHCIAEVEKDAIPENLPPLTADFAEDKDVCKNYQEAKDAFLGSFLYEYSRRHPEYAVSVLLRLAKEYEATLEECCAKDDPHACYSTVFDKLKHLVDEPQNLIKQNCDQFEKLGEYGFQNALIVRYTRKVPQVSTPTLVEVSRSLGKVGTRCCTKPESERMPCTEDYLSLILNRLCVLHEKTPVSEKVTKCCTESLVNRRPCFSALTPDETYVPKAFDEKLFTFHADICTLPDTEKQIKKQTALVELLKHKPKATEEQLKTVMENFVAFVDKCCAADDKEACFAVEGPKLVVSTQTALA

`Cc1ccc(S[C@]2(C(=O)NCC(C)C)CC(=O)N(Cc3ccccc3)[C@@H]2c2ccc(CO)cc2I)cc1`: the composite z-score is 0.256 in the assay with Albumin (Bos taurus); 0.0301 in assay [2]; -0.125 in assay [3]; 0.633 in [4]; 1.21 in assay [5]; 0.888 in assay [6]. In addition, the results for the composite z-score (in the assay with Sam68 (KHDRBS1); in assay [7]; in [8]) were 1.18, 0.718 and 0.939, respectively. Also, the composite Z-score in assay [1] was 0.552 (inactive).
For the molecule `C=C[C@@H](COC(C)=O)N(Cc1ccc([N+](=O)[O-])cc1)S(=O)(=O)c1ccc(Br)cc1`, the composite z-score with Albumin (Bos taurus) was 0.812; in assay [2] it was -0.0647; in assay [3], -0.0089; in assay [4] it was 0.448; in assay [5] it was 0.432; in [6] it was 0.442. In addition, the composite z-score in the assay on Sam68 (KHDRBS1) stood at 0.573; in [7], 0.241; in assay [8] it was 1.11. Further, in [1], the composite Z-score was 0.181 (inactive).
As for `CC(C)c1ccc(NN2C(C(O)c3ccc(N(C)C)cc3)C=CC3C(=O)N(c4ccccc4)C(=O)C32)cc1` (stereo not given), the composite z-score in the assay with Albumin (Bos taurus) is 0.961; in [2], 0.432; in assay [3] it was 0.0147; in assay [4], 0.393; in [5], 2.76; in [6], -0.161. Moreover, the composite z-score in the assay on Sam68 (KHDRBS1) was 1.29; in assay [7], -0.0118; in assay [8], 1.16. The composite Z-score in assay [1] is -0.343 (inactive).
For `CC(C)Cc1ccc(CN2CC[C@@H](NS(=O)(=O)c3ccccc3)C2)cc1`, the composite z-score with Albumin (Bos taurus) was -0.623; in [2], -0.187; in [3], -0.173; in assay [4] it was -0.114; in [5] it was 0.48; in [6], 0.0054. Also, the composite z-score in the assay on Sam68 (KHDRBS1) is 0.532; in assay [7] it was 0.449; in [8] it was -0.36. The composite Z-score in assay [1] is 0.119 (inactive).
On to `CCCCCN1CC=CC23O[C@@H]4C=CCOC(=O)[C@@H]4[C@H]2C(=O)N(CCCO)[C@@H]3C1=O` (stereo not given in full), for which the composite z-score was 1.02 in the assay with Albumin (Bos taurus); -0.245 in assay [2]; -0.155 in [3]; 0.851 in assay [4]; 2.39 in [5]; 0.937 in [6]. Further, the composite z-score in the assay with Sam68 (KHDRBS1) was 1.28; in [7] it was -0.205; in assay [8], 0.221. In addition, the composite Z-score in assay [1] is 1.01 (inactive).
As for `COC(=O)c1ccc(C(O)C2C=CC3C(=O)N(c4ccccc4)C(=O)C3N2Nc2ccc(C#N)cc2)o1` (stereo not given), the composite z-score in the assay with Albumin (Bos taurus) was 0.887; in assay [2] it was 0.0282; in assay [3], -0.0878; in assay [4], 0.436; in [5], 2.85; in [6] it was 0.387. In addition, the composite z-score with Sam68 (KHDRBS1) is 0.735; in [7] it was 0.0997; in assay [8] it was 0.635. In addition, the composite Z-score in [1] was -0.336 (inactive).
As for `COCCOC(=O)N1C(=O)[C@@]2(c3cc(C#CCNC(N)=O)ccc31)[C@H](C(=O)N1CCc3cc(OC)c(OC)cc3C1)[C@H]1C(=O)O[C@H](c3ccccc3)[C@H](c3ccccc3)N1[C@@H]2c1ccc(OCCO)cc1`, the composite z-score in the assay with Albumin (Bos taurus) was -0.717; in assay [2] it was 0.289; in assay [3] it was -0.186; in [4], 0.225; in [5], 0.423; in assay [6], 0.406. The results for the composite z-score (in the assay on Sam68 (KHDRBS1); in [7]; in [8]) were 0.398, 0.286 and 1.09, respectively. Moreover, the composite Z-score in assay [1] was 0.202 (inactive).
For the molecule `COC(=O)C1=CC(CCCO)=CC(C2CC2)N(Cc2sc3ccccc3c2Cl)C=C1C(=O)OC` (stereo not given), the composite z-score with Albumin (Bos taurus) is 0.932; in assay [2], 0.224; in assay [3] it was -0.0209; in assay [4], 0.817; in [5], 1.55; in assay [6], 1.01. Moreover, the composite z-score with Sam68 (KHDRBS1) was 1.3; in assay [7] it was -0.236; in assay [8] it was 0.949. Moreover, in assay [1], the composite Z-score is 0.408 (inactive).
For the molecule `COCCOC(=O)N1C(=O)[C@@]2(c3cc(C#CCC(C(=O)OC)C(=O)OC)ccc31)[C@H](C(=O)N1CCCCCCC1)[C@H]1C(=O)O[C@H](c3ccccc3)[C@H](c3ccccc3)N1[C@@H]2c1ccc(OCCO)cc1`, the composite z-score with Albumin (Bos taurus) was determined as 0.786; in assay [2], 1.61; in [3] it was 0.738; in assay [4], 0.643; in assay [5] it was 3.78; in [6], 1.06. Moreover, the composite z-score stood at 1.3 in the assay with Sam68 (KHDRBS1), 1.53 in assay [7] and 1.15 in assay [8]. For the same molecule, in assay [1], the composite Z-score was 4.41 (inactive).
Consider `O=C1O[C@H](c2ccccc2)[C@H](c2ccccc2)N2[C@H]1[C@@H](C(=O)NC[C@H](O)c1ccccc1)[C@]1(C(=O)Nc3ccc(C#CCCO)cc31)[C@H]2c1ccc(O)cc1`, for which the composite z-score with Albumin (Bos taurus) is -0.746; in assay [2], -0.0259; in [3], -0.14; in [4], -0.702; in assay [5], 0.155; in assay [6], 1.11. Besides, the composite z-score in the assay with Sam68 (KHDRBS1) was -0.317; in assay [7], -0.316; in [8], -0.743. Besides, the composite Z-score in [1] is 1.33 (inactive).
For `O=C1N(CCS(=O)(=O)c2ccccc2)Cc2ccccc2C[C@]12N=C(c1ccc(OCCCO)cc1)O[C@@H]2c1ccccc1`, the composite z-score was -0.591 in the assay with Albumin (Bos taurus); 0.567 in assay [2]; 0.189 in assay [3]; 0.396 in assay [4]; 3.41 in [5]; 1.17 in assay [6]. Moreover, the composite z-score with Sam68 (KHDRBS1) worked out at 1.13; in assay [7], 1.17; in assay [8], 1.12. Moreover, the composite Z-score in [1] is 0.339 (inactive).
Turning to `COc1cc(CO)ccc1OC(C)=O`, the composite z-score with Albumin (Bos taurus) worked out at 0.344; in assay [2], 0.262; in assay [3], 0.0275; in [4], 0.112; in assay [5], 0.329; in assay [6] it was 0.356. The composite z-score in the assay with Sam68 (KHDRBS1) came out at 0.482; in assay [7] it was 0.689; in [8], 0.687. In addition, in assay [1], the composite Z-score is 0.151 (inactive).
On to `COC(=O)c1ccc(C23CC2(C(NP(=O)(c2ccccc2)c2ccccc2)c2ccccc2)C3)cc1` (stereo not given), for which the composite z-score came out at 0.982 with Albumin (Bos taurus); 0.325 in [2]; 0.359 in assay [3]; 0.819 in assay [4]; 2.8 in [5]; 1.02 in assay [6]. The composite z-score with Sam68 (KHDRBS1) was 0.921; in assay [7] it was -1.12; in assay [8], 0.484. In assay [1], the composite Z-score is 0.117 (inactive).
As for `COCC(=C=CC[C@@H](O)c1ccc(CO)o1)CCO`, the composite z-score in the assay with Albumin (Bos taurus) was -0.606; in assay [2], -0.215; in [3], -0.118; in assay [4], 0.349; in assay [5] it was -0.185; in assay [6], 1.51. The composite z-score in the assay with Sam68 (KHDRBS1) is 0.101; in [7], 0.689; in assay [8], 0.188. The composite Z-score in [1] is 0.111 (inactive).
As to `O=C1O[C@H](c2ccccc2)[C@H](c2ccccc2)N2[C@H]1[C@@H](C(=O)O)[C@]1(C(=O)Nc3ccc(C#CC4=CCCCC4)cc31)[C@H]2c1ccc(OCCO)cc1`, the composite z-score is 0.638 with Albumin (Bos taurus); 0.133 in assay [2]; -0.0523 in assay [3]; 0.537 in assay [4]; 2.01 in [5]; 1.48 in [6]. Moreover, the composite z-score in the assay on Sam68 (KHDRBS1) worked out at 1.29; in [7], 0.494; in [8], 1.18. In addition, the composite Z-score in [1] is 0.0759 (inactive).
In the case of `O=C1O[C@H](c2ccccc2)[C@H](c2ccccc2)N2[C@H]1[C@@H](C(=O)Nc1nc3ccccc3s1)[C@]1(C(=O)Nc3ccccc31)[C@H]2c1ccc(O)cc1`, the composite z-score in the assay with Albumin (Bos taurus) was 0.164; in assay [2], 0.156; in assay [3], -0.0873; in assay [4] it was 0.36; in assay [5], 1.66; in assay [6], 0.293. The composite z-score with Sam68 (KHDRBS1) stood at 1.02; in [7] it was 0.701; in assay [8], 1.07. In addition, in assay [1], the composite Z-score is 0.0275 (inactive).

The values above are taken from PubChem BioAssay.
